From PubChem BioAssay
LGR2 antag: Drosophila LGR2 receptor signaling inhibition. HEK293 LGR2, CRE-luciferase, bursicon-stimulated, 4 h. inhibition, % at 9.99 µM. 380,000 compounds, 0.35% hits. AID 720647;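 active means drop in luminescence signal, shown as inhibition above about 50% in the replicate tests, limit read from the data, passing the limit was not always enough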;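 further: agonist challenge used bursicon conditioned medium at about half maximal strength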
TROY NFkB inh: TROY signaling inhibition; Q293 LMP1-TROYcd NF-kB luciferase reporter, 4 h; inhibition, % at 10 µM; 360,000 compounds, 0.98% hits; AID 1347056;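 active means compounds whose plate-normalised and pattern-corrected inhibition of the luciferase reporter signal at the single screening dose is 50% or more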
TWEAK-Fn14 inh: blocks TWEAK-Fn14 interaction in a reporter cell assay; inhibition, % at 10 µM; TWEAK-stimulated Fn14 reporter cells, luciferase luminescence, 8 h; 360,000 compounds, 2% hits; AID 1159606; in the data active means inhibition above about 50%
EWS-Fli block: inhibitors of EWS/Fli oncoprotein transcriptional activity; A673 NR0B1-luciferase reporter, viability-normalised; inhibition, % at 12.6 µM; 350,000 compounds, 0.67% hits; AID 651661;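 active means mean inhibition of at least 50% after viability correction, with every replicate also passing that limit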;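 further: firefly luciferase signal divided by Alamar Blue viability fluorescence both relative to DMSO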
KKLEB tox: reduces viability of KKLEB cystic fibrosis airway cells. AID 602141. KKLEB CF airway cells viability, ATPlite luminescence, overnight; active compounds read low; cells stimulated with P. aeruginosa culture filtrate. 360,000 compounds, 0.36% hits. activity change (cytotoxicity), % at 5 µM;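 active means corrected activity change at or below -50% at 5 µM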
CF NFkB block: blocks PAF-induced NF-kB reporter in cystic fibrosis cells | KKLEB NF-kB-GFP reporter, GFP fluorescence overnight | inhibition, % at 5 µM | 360,000 compounds, 0.86% hits | AID 588850;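 active means at least 50% inhibition at 5 µM, scaled per plate between neutral and stimulator controls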;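 further: PAF is a Pseudomonas aeruginosa culture filtrate used as stimulus; plate controls were PAF-stimulated DMSO wells for no effect and unstimulated DMSO wells for full effect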
An asterisk follows results filed as active; ? = inconclusive; . = not tested or not shown. Most compounds without a hit are left out; they make up all but 2.6% or so of the library.

SMILES | LGR2 antag | TROY NFkB inh | TWEAK-Fn14 inh | EWS-Fli block | KKLEB tox | CF NFkB block
[O-]/C(=C(\C(=S)Nc1cccc2ccccc12)[n+]1ccccc1)c1ccc(OC(F)F)cc1 | -16 | 82* | 43 | 4 | -3 | -7
Cc1cccc(C(=O)NCCN2CCN(c3ccccc3)CC2)c1 | . | -6 | -7 | . | 4 | -12
Cc1ccc(Oc2ncnc(N)c2[N+](=O)[O-])cc1 | 12 | 11 | 12 | 4 | -2 | -7
Cn1cccc1Cc1nnc(SCC(=O)N2CCCc3ccccc32)n1-c1ccc(F)cc1 | 4 | 0 | 35 | 0 | 14 | 5
C[C@H]1CN([C@@H](C)CO)C(=O)Cc2cc(NC(=O)C3CC3)ccc2O[C@H]1CN(C)S(=O)(=O)c1ccccc1 | 9 | . | . | 4 | . | .
CC(C)NC(=O)N(C)C[C@H]1Oc2cc(C#CCN(C)C)ccc2S(=O)(=O)N([C@H](C)CO)C[C@H]1C | 15 | . | . | -9 | . | .
Cc1cc(C(=O)CN2C(=O)C(=O)N(Cc3ccccc3)C2=O)c(C)n1-c1ccc2c(c1)OCCO2 | ? | 22 | 51* | 1 | -14 | 7
COc1ccc(-c2cc3nc[nH]c(=O)c3s2)cc1 | . | -42 | 33 | . | -12 | 2
C=CCn1c(SCC(=O)N2CC(=O)Nc3ccccc32)nc2scc(-c3cccs3)c2c1=O | . | 10 | 52* | . | 24 | -25
O=C(C[C@@H]1C=C[C@H](NC(=O)c2ccc3c(c2)OCO3)[C@H](CO)O1)NCc1ccc(F)cc1 | 9 | . | . | -1 | . | .
CCOc1ccc(/C=C/c2[nH]c(=O)[nH]c(=O)c2[N+](=O)[O-])cc1 | 10 | -20 | -1 | 18 | -6 | 14
Cc1noc(C)c1S(=O)(=O)Nc1cccc2c1O[C@@H](CN(C)S(C)(=O)=O)[C@@H](C)CN([C@H](C)CO)C2=O | 1 | . | . | -1 | . | .
Cc1ccc(NC(=S)N(CCN2CCOCC2)Cc2cc3cc4c(cc3[nH]c2=O)OCCO4)cc1 | -16 | 3 | 4 | -2 | -28 | 33
CCCNC(=O)COc1ccc2c(=O)c(Oc3ccccc3F)coc2c1 | -8 | -13 | -9 | 12 | 2 | 7
CC(=O)c1cccc(NC(=O)COC(=O)Cn2cnc3ccccc32)c1 | -20 | -7 | 8 | 1 | -86* | 19
COc1ccc(-c2c(C(F)(F)F)[nH]n3c(=O)cc(-c4ccccc4)nc23)cc1 | 22 | 51* | -17 | 11 | -24 | 25
C[C@@H]1CN([C@H](C)CO)C(=O)c2cc(C#C[C@@H](C)O)cnc2O[C@H]1CN(C)C(=O)c1ccccc1 | -9 | . | . | -9 | . | .
O=C(Nc1ccc(F)cc1)N1[C@@H]2CNC[C@H]1C2c1ccc(-c2ccc(F)cc2)cc1 (stereo not given in full) | 10 | . | . | -1 | . | .
N#Cc1ccc(-c2cccs2)nc1SCc1cccnc1 | -8 | -30 | -34 | 54* | -15 | 18
Cc1cccc2nc(CSc3nnc4ccccn34)cn12 | . | -14 | 50* | . | 12 | -41
CC(CCc1ccccc1)NC(=O)CNC(=O)c1cccs1 (stereo not given) | 16 | 5 | 61* | . | 3 | -16
C[C@H]1CN([C@@H](C)CO)C(=O)c2cccc(NC(=O)Nc3ccc4c(c3)OCO4)c2O[C@@H]1CN(C)S(=O)(=O)c1cccs1 | 10 | . | . | -95 | . | .
CN(CCOc1ccc(Cl)cc1)C(=O)c1cccc(S(=O)(=O)N2CCN(Cc3ccccc3)CC2)c1 | 8 | 39 | 57* | 17 | -4 | 19
COc1cc(-c2noc(C)c2-c2ccc(N(C)C)nc2)cc(OC)c1OC | -2 | 7 | 8 | 61* | -23 | 37
O=C1c2cccc(NCCCNCCO)c2C(=O)c2cccc(NCCCNCCO)c21 | 12* | -5 | -8 | 13 | -4 | -34
SMILES | LGR2 antag | TROY NFkB inh | TWEAK-Fn14 inh | EWS-Fli block | KKLEB tox | CF NFkB block
Cn1c(CNc2ccccc2)nc2ccccc21 | -82 | -38 | -11 | . | 7 | 6
CC(=O)N(C1=C(Cl)C(=O)c2ccccc2C1=O)C1CCCCC1 | 8 | 21 | 15 | 55* | -13 | 11
Cc1c(C(=O)Nc2ccc3c(c2)OCCO3)sc2nc(-c3ccccc3)cn12 | 33 | 67* | 85* | . | 2 | -21
COc1ccc2c(c1)C(=O)C(=O)N2CCS(=O)(=O)c1ccccc1 | 4 | 9 | 5 | . | 5 | 6
O=C(CCN1C(=O)S/C(=C\C=C\c2ccccc2)C1=O)Nc1ccc(O)cc1 | -85 | -6 | 58* | . | 2 | -120
Cc1cc(C)cc(N(CC(=O)Nc2ccc(-c3nc4ccc(C)cc4s3)cc2)S(C)(=O)=O)c1 | -16 | -20 | 7 | . | -21 | 7
CN1C(=O)c2cc(NS(C)(=O)=O)ccc2OC[C@@H]2O[C@@H](CC(=O)NCc3ccccc3)CC[C@H]21 | -2 | . | . | -5 | . | .
CC1(c2nnnn2-c2ccc3c(c2)OCCO3)CCC(=O)N1Cc1cccnc1 (stereo not given) | -36 | 57* | 79* | -72 | . | .
COc1ccc(NC(=O)C2(C)CCN2C(=O)Cc2ccc(Cl)cc2Cl)cc1OC (stereo not given) | -19 | -4 | 2 | 6 | -9 | -9
COc1ccc(-c2ccc([C@H]3[C@@H](CO)N4C(=O)CN(Cc5ccc(C)cc5)C[C@@H]34)cc2)cc1 | 1 | . | . | . | . | .
CN1C(=O)/C(=C\c2ccccc2OCc2ccccc2)SC1=S | -2 | 14 | 7 | -13 | -18 | 39
COc1ccc(-c2cnc3c(c2)C(=O)N([C@H](C)CO)C[C@@H](C)[C@@H](CN(C)C(=O)Cc2cccnc2)O3)cc1 | 9 | . | . | -16 | . | .
CN(C)c1ccc(/C=N\NC(=O)c2csnn2)cc1 | . | 19 | 71* | . | 5 | -10
CNC[C@@H]1Oc2ccc(NS(=O)(=O)c3ccc(C)cc3)cc2C(=O)N([C@@H](C)CO)C[C@H]1C | -2 | . | . | 1 | . | .
Cc1ccc(C(=O)Nc2nnc(SCC(=O)N3CCCc4ccccc43)s2)cc1 | . | 15 | 55* | 49 | -97* | 3
COc1ccc(-c2csc(NC(C)c3nc4cc(Cl)c(Cl)cc4n3CCCO)n2)cc1 (stereo not given) | -3 | 55* | 48 | -13 | -20 | 13
COc1cc(C2C3=C(COC3=O)Oc3cc4c(cc32)OCO4)cc(OC)c1O (stereo not given) | -5 | 15 | -8 | 57* | -2 | 41
COc1cccc(/C=N/Nc2nc(Nc3ccc([N+](=O)[O-])cc3)nc(N3CCCC3)n2)c1O | 28 | -2 | 45 | 12 | -43 | 97*
CN(C)CC(CCC(CN(C)C)C(=O)c1ccccc1)C(=O)c1ccccc1 (stereo not given) | . | 56* | 98* | . | -61* | 90*
COc1ccc(/C=N/n2c(N)c(S(=O)(=O)c3cccs3)c3nc4ccccc4nc32)cc1OC | . | 5 | 36 | . | 13 | -34
COc1ccc(NC(=O)N(C)C[C@H]2Oc3ccc(NC(=O)Nc4ccc(F)cc4)cc3CC(=O)N([C@@H](C)CO)C[C@H]2C)cc1 | -7 | . | . | 41 | . | .
O=C(OCc1nc2ccc(Cl)cc2n1CCO)c1ccc(O)cc1 | -3 | 77* | 67* | 7 | 0 | -8
NC(=O)c1ccc(Sc2nnc(-c3cccs3)n2CC2CCCO2)c([N+](=O)[O-])c1 (stereo not given) | 1 | 6 | 25 | 75* | -10 | 0
